A short description of this experiment: NCI Yeast Anticancer Drug Screen. Data for the mlh1 strain (AID 171).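 Further: 0% = growth of vehicle-treated control cultures of the same strain.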 As to conditions: S. cerevisiae mlh1 strain growth inhibition, stronger effect = higher value. As for the experimental part: Growth inhibition of yeast strains with defined genetic alterations is measured as a screen for potential anti-cancer activity. Selected strains with alterations in DNA damage repair or cell cycle control were exposed to compounds and growth inhibition was measured relative to vehicle treated controls. The strain used in this assay is mlh1

The panel holds about 79,000 compounds, 15% with a hit somewhere; the sample as a whole holds those more often. A number with no mark means an inactive call. Active and inactive are the calls of the source. No stated cut-off is given here; in the data, active means growth inhibition above about 70%; inactive means the rest.

With `CCNc1nnc(CSc2nc(-c3ccccc3)c(-c3ccccc3)[nH]2)s1`, the growth inhibition is 3% (at 1.2 µM); 5% (at 3.7 µM); 0% (at 11.0 µM); 81% (active) (at 33.0 µM); 66% (at 100.0 µM).
The matching figures for `COc1cc(C2SCC(=O)N2c2nnc(C(F)(F)F)s2)cc(OC)c1OC` (stereo not given): -3%, -2%, 0%, -1% and -2%.
For `CCCCCCCC1(N=[N+]=[N-])C(=O)c2ccccc2N(C)C1=O` (stereo not given), in that order: 20%, 10%, 18%, 61% and 78% (active).
The matching figures for `C#CCCCc1ccccc1`: -20%, -22%, -26%, 19% and 98% (active).
Regarding `CC[C@@]1(O)C(=O)OCc2c1cc1n(c2=O)Cc2cc3c(N)cccc3nc2-1`, the growth inhibition (at 1.2 µM) is 1%; the growth inhibition (at 3.7 µM) is 6%; the growth inhibition (at 11.0 µM) is 11%; the growth inhibition (at 33.0 µM) was 16%; the growth inhibition (at 100.0 µM) was 2%.
For `COc1ccc(O)c(/C=N\Nc2ccccc2)c1`, in that order: -13%, -8%, -7%, -2% and 74% (active).
For `Nc1ncncc1C(C1=C(O)COC1=O)C1=C(O)COC1=O`, in that order: 4%, 1%, 3%, 3% and 0%.
Consider `CC/C(=C(\c1ccccc1)c1ccc(OCCN(C)C)cc1)c1ccccc1`, for which the growth inhibition (at 1.2 µM) is -3%; the growth inhibition (at 3.7 µM) was 0%; the growth inhibition (at 11.0 µM) was 82% (active); the growth inhibition (at 33.0 µM) was 97% (active); the growth inhibition (at 100.0 µM) is 97% (active).
